In PubChem BioAssay AID624255 (Broad Institute, 2012):
The whole screen tested about 77,000 compounds, of which about 4,600 (6%) were called active. Not shown: some 1% with an inconclusive outcome.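 How the source made its calls: active means mean inhibition above about 93%, with at least 55% of replicates each passing it (limit read from the data, passing the limit was not always enough); inconclusive means only one of those two conditions holds; inactive means neither condition holds.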 The full list was thinned out, with actives kept by preference.

Assay: T. cruzi intracellular proliferation inhibitors, primary screen, cell-based, beta-gal Tulahuen parasites, NIH3T3 host, luminescence (AID 624255)
Settings: T. cruzi beta-gal in NIH3T3, GalScreen luminescence, 90 h; at 8.34 µM; active compounds read high

inhibition, inactive:
C[C@@H]1CCCCO[C@@H](CN(C)C(=O)Nc2ccc(C(F)(F)F)cc2)[C@H](C)CN([C@H](C)CO)C(=O)c2cc(NC(=O)c3ccccc3)ccc2O1 94.9%
O=C(NC1CCCC1)[C@H]1[C@H](CO)[C@H]2Cn3c(cccc3=O)[C@H]2N1C(=O)NC1CCCC1 -32.8%
CCC(=O)N1C[C@H](C)[C@@H](OC)CN(C)C(=O)c2cc(NC(=O)c3cnccn3)ccc2OC[C@@H]1C 11%
Cc1ccc(S(=O)(=O)N(C)C[C@H]2OCCCC[C@@H](C)Oc3ccc(NS(C)(=O)=O)cc3C(=O)N([C@H](C)CO)C[C@@H]2C)cc1 -8.39%
COCc1cn(CC[C@H]2CC[C@H](NC(=O)Nc3ccc4c(c3)OCO4)[C@@H](CO)O2)nn1 -12.8%
CC(C)CC#Cc1ccc2c(c1)O[C@@H](CN(C)C(=O)c1ccccc1F)[C@H](C)CN([C@H](C)CO)S2(=O)=O 54%
O=C(NC1CCCCC1)[C@@H]1[C@@H](CO)[C@@H]2Cn3c(cccc3=O)[C@@H]2N1C(=O)CC1CC1 -9.4%
COCC#Cc1cnc2c(c1)C(=O)N([C@@H](C)CO)C[C@@H](C)[C@@H](CN(C)C(=O)c1cccnc1)O2 71.4%
CC(=O)N(C)C[C@H]1Oc2ncc(C#Cc3ccccn3)cc2C(=O)N([C@H](C)CO)C[C@@H]1C 57.3%
CN(C)C(=O)C[C@@H]1CC[C@H](NC(=O)NC2CCCC2)[C@H](CO)O1 -49.3%
CCC(=O)Nc1ccc2c(c1)C(=O)N(C)[C@@H]1CC[C@@H](CC(=O)Nc3cccc(OC)c3)O[C@@H]1CO2 -12.2%
C[C@@H]1CN([C@@H](C)CO)C(=O)c2cc(-c3cncnc3)cnc2O[C@@H]1CN(C)C(=O)c1ccccc1F 92.3%
CN1CCN(C(=O)C[C@H]2CC[C@H]3[C@H](COc4ccc(NC(=O)C5CC5)cc4C(=O)N3C)O2)CC1 14.2%
C[C@@H]1CN([C@H](C)CO)C(=O)Cc2cc(NC(=O)Cc3cn(C)c4ccccc34)ccc2O[C@@H]1CN(C)Cc1ccc(C(F)(F)F)cc1 89.6%
C[C@@H]1CN([C@H](C)CO)C(=O)c2cc(Br)cnc2O[C@@H]1CN(C)C(=O)Nc1ccc(F)cc1 -142%
OC[C@H]1[C@@H](c2ccc(C#CC3(O)CCCC3)cc2)[C@H]2CN(Cc3cncnc3)CCCCN21 60.8%
CCCNC(=O)C[C@H]1C[C@@H]2c3cc(NS(=O)(=O)c4cccc(OC)c4)ccc3O[C@@H]2[C@@H](CO)O1 -11.6%
CC=Cc1ccc2n(c1=O)C[C@@H]1[C@@H](CO)[C@H](C(=O)N[C@@H](C)c3ccccc3)[C@H]2N1Cc1ccncc1 (mixture of isomers) 25.6%
CO[C@H]1CN(C)C(=O)c2cc(NC(=O)Nc3cccc(F)c3)ccc2OC[C@H](C)N(C(C)=O)C[C@H]1C 26.3%
CCCNC(=O)C[C@@H]1CC[C@@H]2[C@H](COC[C@H](O)CN2C(=O)c2cc(Cl)cc(Cl)c2)O1 3.7%
C[C@H](CO)N1C[C@H](C)[C@@H](CN(C)S(=O)(=O)c2cccc(F)c2)Oc2ncc(-c3cccc(F)c3)cc2C1=O 49.3%
COc1ccc(-c2ccc3c(c2)O[C@@H](CN(C)CC2CCOCC2)[C@@H](C)CN([C@@H](C)CO)S3(=O)=O)cc1 40.6%
CCC(=O)N(C)C[C@H]1[C@H](c2ccc(-c3ccccc3F)cc2)[C@@H](CO)N1C(C)=O 8.38%
C[C@H](CO)N1C[C@H](C)[C@@H](CN(C)C(=O)C2CC2)Oc2ncc(-c3cccc(C#N)c3)cc2C1=O 68.3%
C[C@@H]1CCCCO[C@H](CN(C)S(=O)(=O)c2ccc(Cl)cc2)[C@H](C)CN([C@H](C)CO)C(=O)c2cc(NC(=O)NC3CCCCC3)ccc2O1 92.2%
CCCC#Cc1ccc([C@H]2[C@H]3CN(Cc4cncnc4)CCCCN3[C@H]2CO)cc1 63.2%
C[C@@H]1CCCCO[C@@H](CN(C)C(=O)Nc2ccc(F)cc2)[C@H](C)CN([C@@H](C)CO)C(=O)c2cc(NS(C)(=O)=O)ccc2O1 23.8%
CC(C)(O)C#Cc1ccc([C@H]2[C@@H](CO)N3CCCCN(C(=O)c4ccncc4)C[C@H]23)cc1 10.9%
C[C@@H](NC(=O)C[C@H]1C[C@H]2c3cc(NC(=O)C4CCOCC4)ccc3O[C@H]2[C@@H](CO)O1)c1ccccc1 -16.2%
O=C([C@@H]1[C@@H](CO)[C@@H]2Cn3c(ccc(-c4ccccc4)c3=O)[C@H]1N2CCC(F)(F)F)N1CCCCC1 1.28%
CCNC(=O)Nc1ccc2c(c1)C(=O)N(C)[C@@H]1CC[C@H](CC(=O)NC3CCCCC3)O[C@H]1CO2 36%
CCC(=O)N(C)C[C@H]1Oc2cc(C#CC3CCCC3)ccc2S(=O)(=O)N([C@H](C)CO)C[C@@H]1C 86.4%
C[C@H](O)C#Cc1ccc2c(c1)O[C@H](CN(C)C(=O)C1CCCCC1)[C@@H](C)CN([C@H](C)CO)S2(=O)=O 60.6%
Cc1ccc(S(=O)(=O)Nc2ccc3c(c2)C(=O)N([C@H](C)CO)C[C@@H](C)[C@@H](CN(C)S(C)(=O)=O)OCCCC[C@@H](C)O3)cc1 29.2%
C[C@@H]1CN([C@H](C)CO)C(=O)c2cc(NC(=O)CCCN(C)C)ccc2O[C@@H](C)CCCCO[C@@H]1CN(C)Cc1ccncc1 14.7%
Cc1ccccc1S(=O)(=O)N1[C@H](C#N)[C@H](c2ccccc2)[C@H]1CO -43.9%
COc1ccc(S(=O)(=O)N2CC[C@H]3[C@@H](CO)N(C)c4ccc(C#Cc5ccccc5OC)cc4[C@H]32)cc1 52%
C/C=C/c1cnc2c(c1)C(=O)N([C@@H](C)CO)C[C@@H](C)[C@H](CN(C)Cc1ccccc1)O2 -55.6%
C[C@H]1CN([C@@H](C)CO)C(=O)Cc2cc(NC(=O)Cc3cn(C)c4ccccc34)ccc2O[C@H]1CN(C)Cc1ccccc1 83.1%
COc1ccc(S(=O)(=O)N2CCCCN3[C@H](CO)[C@H](c4ccc(C5=CCCCC5)cc4)[C@@H]3C2)cc1 88.5%
CN1c2ccc(-c3ccc(F)cc3)cc2[C@@H]2[C@@H](CCN2S(=O)(=O)c2ccc(F)cc2)[C@@H]1CO 90.2%
CC(C)NC(=O)N(C)C[C@H]1OCCCC[C@H](C)Oc2ccc(NS(=O)(=O)c3ccc(Cl)cc3)cc2C(=O)N([C@@H](C)CO)C[C@H]1C -6.73%
CC(C)CC#Cc1ccc2c(c1)O[C@H](CN(C)C(=O)c1cccnc1)[C@@H](C)CN([C@H](C)CO)S2(=O)=O 78.2%
CCS(=O)(=O)Nc1ccc2c(c1)C(=O)N(C)[C@H]1CC[C@H](CC(=O)N[C@@H]3CCN(Cc4ccccc4)C3)O[C@H]1CO2 71.7%
CN1c2ccc(-c3ccccc3)cc2[C@@H]2[C@@H](CCN2C(=O)NC2CCCC2)[C@H]1CO 6.51%
C[C@@H]1CN([C@@H](C)CO)C(=O)c2cc(C#CC3CCCCC3)cnc2O[C@@H]1CN(C)Cc1cncnc1 53.7%
CO[C@@H]1CN(C)C(=O)c2ccc(NC(=O)c3ccc(F)cc3)cc2OC[C@H](C)N(C(=O)c2ccc(F)cc2)C[C@@H]1C 33.4%
COCC(=O)Nc1ccc2c(c1)C(=O)N(C)[C@@H]1CC[C@H](CC(=O)NCC3CCCCC3)O[C@H]1CO2 -49.4%
COCC(=O)N(C)C[C@H]1Oc2ncc(-c3cccc(OC)c3)cc2C(=O)N([C@H](C)CO)C[C@H]1C -6.11%
CN1C[C@H](O)COC[C@H]2O[C@H](CC(=O)NC3CCC3)CC[C@@H]21 -61.9%

inhibition, active:
CNC[C@H]1OCCCC[C@@H](C)Oc2ccc(NS(C)(=O)=O)cc2C(=O)N([C@H](C)CO)C[C@H]1C 101%
C[C@@H]1CCCCO[C@H](CN(C)S(=O)(=O)c2ccc(Cl)cc2)[C@H](C)CN([C@@H](C)CO)C(=O)c2cc(NS(=O)(=O)c3cccs3)ccc2O1 110%
COc1cccc(S(=O)(=O)N2CCCCN3[C@H](CO)[C@H](c4ccc(C#CC5CC5)cc4)[C@H]3C2)c1 118%
Cc1noc(C)c1S(=O)(=O)Nc1ccc2c(c1)C(=O)N([C@@H](C)CO)C[C@@H](C)[C@H](CN(C)S(=O)(=O)c1ccc(Cl)cc1)OCCCC[C@H](C)O2 96.3%
C[C@@H]1CCCCO[C@H](CN(C)C(=O)NC2CCCCC2)[C@H](C)CN([C@H](C)CO)C(=O)c2cc(NC(=O)Nc3ccc(F)cc3)ccc2O1 110%
N#Cc1cccc(-c2ccc([C@H]3[C@H](CO)N4CCCCN(C(=O)Nc5cccc(F)c5)C[C@@H]34)cc2)c1 105%
Cc1ccc(S(=O)(=O)N(C)C[C@@H]2OCCCC[C@@H](C)Oc3ccc(NS(=O)(=O)c4ccc(F)cc4)cc3C(=O)N([C@H](C)CO)C[C@H]2C)cc1 110%
C[C@H]1CN([C@@H](C)CO)S(=O)(=O)c2ccc(C#Cc3cccc(F)c3)cc2O[C@@H]1CN(C)S(=O)(=O)c1cn(C)cn1 102%
CC(=O)N1[C@H](CNC(=O)C2CC2)[C@@H](c2ccc(-c3cccc(F)c3)cc2)[C@@H]1CO 98.8%
C[C@@H]1CCCCO[C@@H](CN(C)Cc2ccccc2)[C@H](C)CN([C@H](C)CO)C(=O)c2cc(NC(=O)Nc3cccc4ccccc34)ccc2O1 112%
CC(C)(C)[S@@](=O)N1Cc2cc(C(=O)NCc3ccc4c(c3)OCO4)nc(-c3cccc(-c4ccccc4)c3)c2[C@H]1CCO 99.7%
